Source: PubChem
The full list was thinned out, with hits kept by preference.
KDM5B inh: inhibitors of human KDM5B histone demethylase; KDM5B demethylase, FDH-coupled NADH fluorescence (FDH is formaldehyde dehydrogenase); Potency, µM (highest dose often 57.7 µM), hits mostly inhibitors; hit rate 2.6% among 220,000; AID 1347165; active = well fitted inhibition curve with a large enough effect; also: 0% is about no effect; nearly all actives have a fitted effect of over 70% in size
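Coupled FDH/NAD⁺ fluorescence readout. KDM5BΔAP 200 nM final; compound titration, 10 min RT preincubation; substrate mix 12.5 µM H3K4me3, 25 µM 2-OG, 50 µM Fe(II), 100 µM ascorbate, 0.25 mM NAD⁺, 0.25 U/mL FDH; ΔRFU over 30 min.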
Starred values were filed as active, the others as inactive; i = inactive. Potency is read from the fitted curve at half-maximal effect.

SMILES	KDM5B inh
CCc1nc2c(cnn2-c2ccc(Cl)cc2)c(=O)n1-c1ccc(C)cc1	i
Cc1noc(C)c1COc1ccc(C(=O)Nc2ccccc2)cc1	i
COCCn1ccc2c(C3=CCOCC3)nc(-c3cccc(NC(C)=O)c3)cc21	35µM*
O=C(CCOc1ccccc1Cl)N1CCC(c2nnc3n2CCC3)CC1	i
CC(O)c1cc2n(n1)CCN(C(=O)c1nc3ccccc3n(C)c1=O)C2 (configuration not stated)	25µM*
O=C(CCN1CCN(c2ccccn2)CC1)Nc1ccc(F)c(F)c1	i
COc1ccc(N2CCN(c3nc(C(=O)NCc4ccc(C)c(C)c4)cs3)CC2)cc1	i
O=C(NCc1cccc(Cl)c1)c1oc(=O)c2ccccc2c1-c1ccccc1	i
Cc1ccc(-n2c(SCC(=O)NC(=O)NC(C)C)nnc2N2CCCCC2)cc1	i
O=C(Cc1ccccc1)N1CCC2(CC1)CC(N(Cc1ccc(F)cc1)C1CC1)CCO2 (configuration not stated)	i
COC1CCN(C(=O)c2cnc3c(c2)N(C(=O)CCc2ccccc2)CCC3)CC1	i
Cc1ccc(C(=O)N2CCc3cc(CNC(=O)COc4ccccc4)ccc32)cc1	i
COc1ccc(-c2ccc3c(n2)c(=O)ncn3CC2CC2)cc1OC	i
N#CCCN1CCN(C(C(=O)O)c2cn(CC(=O)O)c3ccc(Br)cc23)CC1 (configuration not stated)	i
Cn1nc(C2CCNC2)c2c(C(=O)N3CCOCC3)cc(C3CC3)nc21 (configuration not stated)	89µM*
CC(NCC(=O)NC1(C#N)CCCCCC1)c1ccc(Cl)cc1Cl (configuration not stated)	i
COc1ccc(CCNC(=O)[C@H](CCS(C)(=O)=O)N2Cc3ccccc3C2=O)cc1OC	i
CCOc1nccnc1NC1CCN(C(=O)C2CCCO2)CC1 (configuration not stated)	28µM*
CSc1nnc(NC(=O)c2cc(=O)c3ccccc3o2)s1	i
O=C(N[C@H](C1CCNCC1)C1CC(O)C1)c1ccccc1C(F)(F)F (some centres not stated)	i
O=S(=O)(NC1CCSc2c(F)cccc21)c1cccc(Cl)c1 (configuration not stated)	i
Cc1nc(NC2CCCCC2)ncc1C(=O)O	32µM*
Cn1cc(-c2cnc(NC(=O)c3c[nH]c4ccccc34)c3c2CCO3)cn1	i
CC(C)NC(=O)/C(C#N)=C/c1ccc(C(=O)O)cc1	i
COC(=O)CN1C(=O)CSc2ccc(S(=O)(=O)Nc3cccc(OC)c3)cc21	i
SMILES	KDM5B inh
CCC(C)c1ccc(NC(=O)CCc2ncc(-c3ccccc3)o2)cc1 (configuration not stated)	i
Cc1noc(C)c1-c1cnc(Nc2ccc(CN3CCN(C)CC3)cc2)c2c1CCO2	25µM*
O=C(Nc1c(NC2CCCCC2)c2ccccc2oc1=O)c1ccc2c(c1)OCO2	i
O=C(NC1CCCCC1)c1ccc(Cl)nc1	i
COc1cccc(-c2cc3c(ccn3C)c(C(=O)NCCc3cnc[nH]3)n2)c1OC	40µM*
CC(C)Oc1ccc(CNC(=O)c2noc(-c3ccc[nH]c3=O)n2)cc1	i
Cn1c(N2CCC(Cc3ccccc3)CC2)nc2c1c(=O)n(Cc1ccc(Cl)cc1)c(=O)n2C	i
O=C(CN1CCCN(c2ccc(C(F)(F)F)cn2)CC1)Nc1ccccc1Cl	i
N#Cc1cccc(-c2ccnc(N[C@H]3CO[C@H]4[C@@H]3OC[C@@H]4NC(=O)c3cccs3)n2)c1	32µM*
COc1ccc(C(=O)N2CCC3(CC2)CC(=O)c2ccccc2O3)cc1	32µM*
N#Cc1cccc(NC(=S)O[C@@H]2CO[C@H]3[C@@H]2OC[C@@H]3n2nnnc2SCc2ccco2)c1	16µM*
CCCn1nc(C(=O)OCC(=O)N2c3ccccc3CC2C)c2ccccc2c1=O (configuration not stated)	i
O=C(Cc1c[nH]c2ncc(-c3cccnc3)cc12)Nc1ccccc1	i
CCc1cccc2c(C(=O)Cn3nnc(-c4ccccc4)n3)c[nH]c12	i
COC(=O)[C@@H]1Cc2ncn(Cc3ccccc3)c2CN1S(=O)(=O)c1ccc(C)cc1	i
COCCN1C(=O)c2ccccc2C(C(=O)Nc2cc(C)ccc2OC)C12CCCCC2 (configuration not stated)	i
O=C(Nc1ccc(F)cc1F)N1CCN(c2ccc(Cl)c(Cl)c2)CC1	i
O=C(O)CSCC(=O)N[C@H]1C[C@H]2C(=O)Nc3ccc(-c4cccs4)cc3C(=O)N2C1	28µM*
Cc1ccc2[nH]c(C)c(CC(=O)NC(C)c3ccncc3)c2c1 (configuration not stated)	i
O=C(CCC(=O)c1ccc(Cl)cc1)OC1CCCCC1=O (configuration not stated)	i
Cc1ccc(-c2nc(C(=O)N3CCN(c4cccc(C)c4C)CC3)no2)cc1	i
Cc1noc(C)c1S(=O)(=O)N1CCc2n[nH]c(=O)n2CC1	i
Cn1nc(C2CCCN2)c2c(C(=O)NCc3ccncc3)cc(C3CC3)nc21 (configuration not stated)	79µM*
Cn1c(CO[C@H]2CN(Cc3cnc4ccccc4c3)C[C@H]2F)nc2ccccc21	i
Cc1ccc(-c2nnc3ccc(NCc4cccc(F)c4)nn23)nc1	i
SMILES	KDM5B inh
CCOc1ccccc1C(=O)NCc1nnc2ccc(-c3ccccc3)nn12	25µM*
Cc1ccc(-n2cc(-c3ccccc3)c3c(N4CCN(CCO)CC4)ncnc32)cc1Cl	i
CC(C)(Oc1nn(Cc2cccc(Cl)c2)c2ccccc12)C(=O)NCCCn1ccnc1	i
Cc1cccc(CN2CCCN(c3cccc(C(=O)NCc4ccc5c(c4)OCO5)c3)C2=O)c1	i
COc1ccc(SCCC(=O)OCc2ccc(C#N)cc2)cc1	i
Cc1cc(-c2c(C(=O)N3CCOCC3)c(C)nn2-c2ccccc2)no1	i
COCCn1ccc2c(C3=CCOCC3)nc(-c3cccc4[nH]ncc34)cc21	28µM*
CC(=O)N1CCN(C(=O)CCc2nc(Cc3ccccc3)no2)CC1	i
CC(C)COc1nc2ccccc2nc1C(C#N)C(=O)NCc1ccccc1 (configuration not stated)	i
N#Cc1ccc(CSCc2nc(N)nc(Nc3ccccc3)n2)cc1	i
CCN(CC(=O)NC(N)=O)Cc1ccccc1C	i
CCCCn1nc(C(=O)NCC(=O)Nc2ccc(Br)cc2C)c2ccccc2c1=O	i
O=C(NCC1CN(Cc2cccc(O)c2)CC12CN(c1ccccc1)C2)c1ccccc1 (configuration not stated)	i
CN(C(=O)Cn1c(=O)n(Cc2ccc3c(c2)OCO3)c(=O)c2sccc21)C1CCCCC1	i
Fc1cccc(Cl)c1CSc1nnc(-c2c[nH]c3ccccc23)n1C1CC1	i
COc1ccc(-c2cc(N3CCCN(C(=O)c4ccccc4OC)CC3)n[nH]2)cc1	i
CC(C)Nc1ncc(C(=O)NC2CC(=O)N(Cc3cccc(F)c3)C2)cn1 (configuration not stated)	22µM*
CC(=O)Oc1ccc2c(-c3cc4ccccc4oc3=O)cc(=O)oc2c1	i
COCCNC(=O)c1cc(C2CC2)nc2c1c(C1CCNC1)nn2C (configuration not stated)	89µM*
Cc1nc2ccccc2n1CCC(=O)N1CC[C@H](CO)[C@@H](O)C1	i
Cc1noc(C)c1-c1cc2cc(CN(C)C)oc2c(Nc2ccncn2)n1	i
O=[S+]([O-])(Nc1ccccc1)c1ccc2c(c1)OCCN(Cc1cccnc1)C2	i
